Here are results for 33 compounds from ChEMBL document CHEMBL4513216, “Probing the Open Global Health Chemical Diversity Library for Multistage-Active Starting Points for Next-Generation Antimalarials” (ACS Infect Dis, 2020).

About 8,600 (12%) of roughly 69,000 compounds showed an effect of 50% or more. Shown is part of a subset that was picked to be rich in strong results.

The experiment relates to Plasmodium berghei. Nature of the experiment: Screen against P. berghei liver stage (PbLuc), transformed with Luciferase, at 10uM. It counts as functional, HepG2. To be noted: tested at 10 uM.
For the compound `COc1cc(-c2cc(NC3CCCC3)nc3[nH]ccc23)nc(N)n1`, the INHIBITION is listed as 42.1%.
As for `COCC1CN(C(=O)COc2ccccc2)Cc2ncn(C)c21` (stereo not drawn), the figure is 51.2%; as for `Cc1cc(NCCc2nc(C)cs2)nc(-c2cccnc2)n1`, -25.1%; as for `Cc1ccc(C(=O)N(C)Cc2cc(Br)cs2)c(=O)[nH]1`, 15%.
For `COc1ccc(CN2CC[C@H](NC(C)=O)[C@@H](O)CC2)c(OC)c1`, the INHIBITION was 35.3%.
`CCS(=O)(=O)c1ccc(N2CCC(NC(=O)c3cnn(C)c3)CC2)cc1`: the INHIBITION amounted to 43.4%.
Consider `Cc1cc(C)nc(NC(=O)C(C)Oc2ccc3c(c2)OCO3)n1` (stereo not drawn), for which the INHIBITION is on record as 48.5%.
Consider `CCSc1cc(C(=O)NC2CCN(C(=O)c3ccccc3)CC2)ccn1`, for which the INHIBITION is 33.4%.
`Cc1nonc1CC(=O)N1CCC2(CCCN(C3CCOCC3)C2=O)C1` (stereo not drawn): the INHIBITION is -41.8%.
On to `CCCC(=O)Nc1cc(C(=O)NC(C)Cc2ccncc2)ccc1C` (stereo not drawn), for which the INHIBITION is recorded as 57.5%.
In the case of `Cc1cc(N2CCc3cncnc3C2)n2nc(C(F)(F)F)nc2n1`, the INHIBITION amounted to 50.8%.
For `N#Cc1cccn(CCOc2ccc(Cl)cc2)c1=O`, the INHIBITION stood at 77.2%.
In the case of `COc1cccc(CNCc2nc3ccccc3c(=O)[nH]2)c1`, the INHIBITION worked out at 16.5%.
For the compound `CN(C(=O)Nc1cccnc1)C1CCN(c2ccc(Cl)cc2)CC1`, the INHIBITION is on record as 60.4%.
Consider `Cn1c(N2CCOCC2)nc2cc(C(=O)N3CCC(O)(CO)C3)ccc21` (stereo not drawn), for which the INHIBITION was 44.7%.
Turning to `Cc1nncn1CCNC(=O)C(C)(C)c1cccc(C(F)(F)F)c1`, the INHIBITION was found to be -0.758%.
As for `CC(C)Nc1nc2c(c(NC3CC3)n1)CCN(C1CCOCC1)CC2`, the INHIBITION came out at 23.1%.
As for `CCS(=O)(=O)N1CCC2(CN(C(=O)c3cn(C)cn3)C2)C1`, the figure is -28.2%; as for `NC(=O)c1ccc(OCC(=O)N2CCCC(n3cccn3)C2)cc1` (stereo not drawn), -25.9%; as for `O=C(NCc1ccncc1)N1CCSCC1c1ccc(Cl)cc1` (stereo not drawn), -23.2%.
For `CN(C)c1cc(CC(NC(=O)C2CC2)c2ccccc2)nc(C2CC2)n1` (stereo not drawn), the INHIBITION is recorded as 37.1%.
Regarding `CC(C)Nc1nc(O)cc(C2CC(=O)N(Cc3ccccn3)C2)n1` (stereo not drawn), the INHIBITION was -23.8%.
For the compound `Cn1cc(C(=O)N2CCCC(c3ncc[nH]3)C2)cn1` (stereo not drawn), the INHIBITION came out at -24.9%.
As for `O=C(c1ccnnc1)N1CC[C@H]2[C@H]1CCN2S(=O)(=O)C1CC1`, the figure is 63.1%; as for `Cc1csc(CN2CCC3(CC2)COC(COCC2CC2)C3)n1` (stereo not drawn), 43%.
Consider `CC(C(=O)NCCOc1ccccc1)n1cncn1` (stereo not drawn), for which the INHIBITION is 2.97%.
As for `Cc1cc(C)nc(Nc2cccc(C3CCCN(CC4CC4)C3)n2)n1` (stereo not drawn), the figure is 47.2%; as for `Cn1cccc1C(=O)N1CCC2(CCN2c2ncccn2)C1` (stereo not drawn), 72.2%.
As for `Cn1cccc1C(=O)N1CCCC(Cn2cc(CO)nn2)C1` (stereo not drawn), the figure is -2.39%; as for `O=S(=O)(CC1CCOCC1)NCc1ncc(-c2ccccc2)o1`, 40.6%; as for `CN(C)CC1CN(Cc2nnc(C(C)(C)C)o2)CCO1` (stereo not drawn), -104%.
As to `CC(C)N(C)C(=O)C1CCN(Cc2cnc3ccccn23)CC1`, the INHIBITION is 63.3%.
On to `N#Cc1cc2c(=O)n(CC(O)Cc3ccccc3)ccc2[nH]c1=O` (stereo not drawn), for which the INHIBITION was found to be 25.9%.
